Test results from PubChem BioAssay (Tox21).
Results filed as inconclusive are left out. The source made the active and inactive calls. Unless noted, calls follow the shape of the dose curve; as a rule, active = well fitted curve in the direction sought with a large enough effect in the repeat runs; inconclusive = weak or mixed curves; inactive = no such curve, though single readings can be large; an effect the other way counts as inactive or inconclusive.

Tests used:
[1] = qHTS assay to identify small molecule agonists of the hypoxia (HIF-1) signaling pathway - cell viability counter screen (AID 1224844; calls by dose curve; also: nearly all actives have a fitted effect of over 50% in size)
How it was run: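 Multiplexed with the HRE beta-lactamase assay, this viability read used CellTiter-Glo luminescence (30 min, RT) on HRE-bla ME-180 cells treated 17 hrs with compounds in 0.5% dialyzed FBS medium.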

[2] = qHTS assay to identify small molecule agonists of H2AX (AID 1224845; active = well fitted activation curve with a large enough effect in the signal ratio in the repeat runs, not every such curve was filed as active; the % refers to the signal ratio)
How it was run: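 Wild-type CHO-K1 cells, plated overnight, exposed 3hr at 37C to 15 concentrations (0.76% DMSO final). Lysed, then HTRF anti-pH2AX (S139) cryptate and anti-H2AX-d2 antibodies, 24 hr room temperature; 665/620 nm emission read.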

[3] = qHTS assay to identify small molecule agonists of the hypoxia (HIF-1) signaling pathway (AID 1224846; active = well fitted activation curve with a large enough effect in the signal ratio in the repeat runs, not every such curve was filed as active; the % refers to the signal ratio)
How it was run: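 Hypoxia-pathway activation was scored as increased beta-lactamase from an HRE-controlled reporter in ME-180 cells; plated at 2,000 cells per well with 0.5% dialyzed FBS, they were exposed 17 hrs to compounds and then given CCF4-AM.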

[4] = qHTS assay to identify small molecule agonists of H2AX - cell viability counter screen (AID 1224847; calls by dose curve; also: top concentration of the series differs between compounds; nearly all actives have a fitted effect of over 30% in size)
How it was run: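 Quantitative HTS viability measurement: CHO-K1 wild-type cells in serum (10% FBS) medium, short 3 hr drug exposure at 37C with 0.76% DMSO, CellTiter-Glo luminescent detection.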

[5] = qHTS RealTime-Glo MT Cell Viability Assay in HepG2 cells - 24 hour (AID 1224867); also: nearly all actives have a fitted effect of over 50% in size
How it was run: (§1)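 Tox21 10K library screened in qHTS format on HepG2 cells carrying RealTime-Glo reagents. Compounds were added after a 5 h preincubation, and the luminescent signal from continuous culture was measured repeatedly during 40 h treatment.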

[6] = qHTS RealTime-Glo MT Cell Viability Assay in HepG2 cells - 40 hour (AID 1224870); also: nearly all actives have a fitted effect of over 50% in size
How it was run: (§2)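 HepG2 cells (600/well) mixed with RealTime-Glo MT reagent, settled 5 h at 37 C/5% CO2 before compound addition. Nonlytic NanoLuc luminescence from viable-cell prosubstrate reduction read repeatedly during 40 h treatment at 37 C.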

[7] = A CellTox Green Cytotoxicity Assay to monitor cytotoxicity in HEK293 cells - 40 hour (AID 1224871); also: nearly all actives have a fitted effect of over 45% in size
How it was run: (§3)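 Seeding of HEK293 cells together with cytotoxicity dye preceded a 5 h incubation at 37 C/5% CO2. Test compounds in DMSO were then added and fluorescence monitored across 40 h.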

[8] = qHTS RealTime-Glo MT Cell Viability Assay in HEK293 cells - 16 hour (AID 1224872); also: top concentration of the series differs between compounds; nearly all actives have a fitted effect of over 50% in size
How it was run: (§4)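 Luminescence generated by NanoLuc from substrate produced by living HEK293 cells served as the viability signal. Each value reflects the reading at its stated time point during continuous 40 h compound exposure at 37 C.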

[9] = qHTS RealTime-Glo MT Cell Viability Assay in HepG2 cells - 8 hour (AID 1224873); also: nearly all actives have a fitted effect of over 55% in size
How it was run: as §2

[10] = qHTS RealTime-Glo MT Cell Viability Assay in HEK293 cells - 40 hour (AID 1224874); conditions: RealTime-Glo luminescence; max response: stronger effect = lower value; also: nearly all actives have a fitted effect of over 50% in size
How it was run: (§5)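 Tox21 screen in HEK293 using RealTime-Glo MT chemistry, with cells and reagent co-dispensed. Luminescence proportional to viable cell number was captured at intervals during 40 h compound exposure at 37 C.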

[11] = A CellTox Green Cytotoxicity Assay to monitor cytotoxicity in HEK293 cells - 24 hour (AID 1224875); also: series mostly up to about 77 µM; nearly all actives have a fitted effect of over 45% in size
How it was run: as §3

[12] = A CellTox Green Cytotoxicity Assay to monitor cytotoxicity in HepG2 cells - 16 hour (AID 1224876); also: nearly all actives have a fitted effect of over 45% in size
How it was run: (§6)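 Nonlytic assay: viable cells exclude the dye, so fluorescence scales with cell death. HepG2 at 600 cells/well, compounds added after 5 h, signal read across 40 h.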

[13] = qHTS RealTime-Glo MT Cell Viability Assay in HepG2 cells - 32 hour (AID 1224877); also: nearly all actives have a fitted effect of over 55% in size
How it was run: as §1

[14] = A CellTox Green Cytotoxicity Assay to monitor cytotoxicity in HepG2 cells - 24 hour (AID 1224878); also: nearly all actives have a fitted effect of over 45% in size
How it was run: as §6

[15] = A CellTox Green Cytotoxicity Assay to monitor cytotoxicity in HepG2 cells - 40 hour (AID 1224879); also: nearly all actives have a fitted effect of over 40% in size
How it was run: as §6

[16] = qHTS RealTime-Glo MT Cell Viability Assay in HEK293 cells - 0 hour (AID 1224880)
How it was run: as §5

[17] = qHTS RealTime-Glo MT Cell Viability Assay in HEK293 cells - 32 hour (AID 1224868)
How it was run: as §4

[18] = A CellTox Green Cytotoxicity Assay to monitor cytotoxicity in HEK293 cells - 0 hour (AID 1224869); also: nearly all actives have a fitted effect of over 50% in size
How it was run: as §3
% is scaled to controls: 0 for no effect and ±100 for the full control effect.

O=C(NCCO[N+](=O)[O-])c1cccnc1
inactive: Potency [1] | Potency [2] | Potency [3] | Potency [4] | Potency [5] | Potency [6] | Potency [7] | Potency [8] | Potency [9] | max response [10] 0.0315% | Potency [11] | Potency [12] | Potency [13] | Potency [14] | Potency [15] | Potency [16]

CN(C)c1ccc(/C=C/c2ccc([N+](=O)[O-])cc2)cc1
inactive: activity change, negative = cytotoxicity [1] -6.06% [at 6.97 µM] | activation (H2AX phosphorylation) [2] -1.3% [at 14 µM] | activation [3] -1.48% [at 7.01 µM] | activity change, negative = cytotoxicity [4] -2.45% [at 14 µM] | activity change, negative = cytotoxicity [5] -7.57% [at 6.97 µM] | activity change, negative = cytotoxic [17] -5.7% [at 6.97 µM] | activity change, negative = cytotoxic [6] -1.99% [at 6.97 µM] | activity change, negative = cytotoxicity [8] -4.94% [at 6.97 µM] | viability change, negative = cytotoxic [9] -4.05% [at 6.97 µM] | max response [10] -4.38% | cytotoxicity increase [12] 19.5% [at 6.97 µM] | activity change, negative = cytotoxic [13] -4.75% [at 6.97 µM] | cytotoxicity [14] 17.5% [at 6.97 µM] | cytotoxicity increase [15] 16.3% [at 6.97 µM] | activity change, negative = cytotoxicity [16] -5.79% [at 6.97 µM]

O=C(O)CNCC(=O)O
inactive: activity change, negative = cytotoxicity [1] -0.223% [at 6.97 µM] | activation (H2AX phosphorylation) [2] 4.61% [at 14 µM] | activation [3] 0.217% [at 7.01 µM] | activity change, negative = cytotoxicity [4] -1.6% [at 14 µM] | activity change, negative = cytotoxicity [5] 0.0678% [at 6.97 µM] | activity change, negative = cytotoxic [17] -9.97% [at 6.97 µM] | activity change, negative = cytotoxic [6] 1.89% [at 6.97 µM] | cytotoxicity increase [7] 3.68% [at 6.97 µM] | activity change, negative = cytotoxicity [8] -7.32% [at 6.97 µM] | viability change, negative = cytotoxic [9] 0.198% [at 6.97 µM] | max response [10] -8.46% | activity change [11] 3.54% [at 6.97 µM, stronger effect = higher value] | cytotoxicity increase [12] -9.02% [at 6.97 µM] | activity change, negative = cytotoxic [13] 0.774% [at 6.97 µM] | cytotoxicity [14] -3.31% [at 6.97 µM] | cytotoxicity increase [15] -10.4% [at 6.97 µM] | activity change, negative = cytotoxicity [16] -1.51% [at 6.97 µM]

CN(C)CCN(Cc1ccsc1)c1ccccn1
inactive: Potency [1] | Potency [2] | Potency [3] | Potency [4] | Potency [17] | Potency [18] | Potency [6] | Potency [7] | Potency [8] | Potency [9] | max response [10] 1.6% | Potency [11] | Potency [12] | Potency [13] | Potency [14] | Potency [15] | Potency [16]

O=C(O)C1(C(=O)Nc2ccc(Cl)cc2Cl)CC1
inactive: Potency [1] | Potency [2] | Potency [3] | Potency [4] | Potency [5] | Potency [18] | Potency [6] | Potency [7] | Potency [8] | Potency [9] | max response [10] -17.6% | Potency [11] | Potency [12] | Potency [13] | Potency [14] | Potency [15] | Potency [16]

CCOC(=O)C(=O)CCc1ccccc1
inactive: Potency [1] | Potency [2] | Potency [3] | Potency [4] | Potency [17] | Potency [18] | Potency [6] | Potency [7] | Potency [8] | Potency [9] | max response [10] 0.79% | Potency [11] | Potency [12] | Potency [14] | Potency [15] | Potency [16]

Cc1ccc(C(C)OC(=O)C2(C)CCC(C(=O)O)C2(C)C)cc1 (stereo unspecified)
inactive: Potency [1] | Potency [2] | Potency [3] | Potency [4] | Potency [5] | Potency [18] | Potency [6] | Potency [8] | Potency [9] | max response [10] 8.96% | Potency [11] | Potency [12] | Potency [13] | Potency [14] | Potency [15] | Potency [16]

CCCCCCCCCCCC(=O)OC[C@@H](O)[C@H]1OC[C@H](OCCO)[C@H]1OCCO
inactive: Potency [1] | Potency [2] | Potency [3] | Potency [4] | Potency [5] | Potency [17] | Potency [18] | Potency [6] | Potency [7] | Potency [8] | Potency [9] | max response [10] -0.559% | Potency [11] | Potency [13] | Potency [14] | Potency [15] | Potency [16]

CCO[C@H](Cc1ccc(OCCc2ccc(OS(C)(=O)=O)cc2)cc1)C(=O)O
inactive: Potency [1] | Potency [2] | Potency [3] | Potency [4] | Potency [5] | Potency [17] | Potency [18] | Potency [6] | Potency [8] | Potency [9] | max response [10] 10.3% | Potency [11] | Potency [12] | Potency [13] | Potency [15] | Potency [16]

O=[N+]([O-])c1ccc2[nH]ncc2c1
inactive: Potency [1] | Potency [2] | Potency [3] | Potency [4] | Potency [5] | Potency [17] | Potency [6] | Potency [7] | Potency [8] | Potency [9] | max response [10] -13.3% | Potency [11] | Potency [12] | Potency [13] | Potency [14] | Potency [15] | Potency [16]

CCOCC(O)COc1ccc(NC(=O)CC[S+](C)C)cc1 (stereo unspecified)
inactive: Potency [1] | Potency [2] | Potency [3] | Potency [4] | Potency [17] | Potency [18] | Potency [6] | Potency [7] | Potency [8] | Potency [9] | max response [10] 1.67% | Potency [11] | Potency [12] | Potency [13] | Potency [14] | Potency [15] | Potency [16]

O=C1c2ccccc2S(=O)(=O)N1CCCCN1CCN(c2ncccn2)CC1
inactive: Potency [1] | Potency [2] | Potency [3] | Potency [4] | Potency [5] | Potency [17] | Potency [18] | Potency [6] | Potency [7] | Potency [8] | max response [10] -0.801% | Potency [11] | Potency [12] | Potency [13] | Potency [15] | Potency [16]

CC(C)(C)Cl
inactive: Potency [1] | Potency [2] | Potency [3] | Potency [4] | Potency [17] | Potency [18] | Potency [6] | Potency [7] | Potency [8] | Potency [9] | max response [10] 1.73% | Potency [11] | Potency [12] | Potency [13] | Potency [14] | Potency [15] | Potency [16]

CC(C)(C)OCC1CO1 (stereo unspecified)
inactive: Potency [1] | Potency [2] | Potency [3] | Potency [4] | Potency [5] | Potency [6] | Potency [7] | Potency [8] | max response [10] -2.11% | Potency [11] | Potency [12] | Potency [13] | Potency [14] | Potency [15] | Potency [16]

CC1=CC[C@H](C(C)C)C=C1
inactive: Potency [1] | Potency [2] | Potency [3] | Potency [4] | Potency [5] | Potency [17] | Potency [18] | Potency [6] | Potency [7] | Potency [8] | Potency [9] | max response [10] -3.46% | Potency [11] | Potency [12] | Potency [14] | Potency [15] | Potency [16]
